# Measurements as given in ChEMBL document CHEMBL1961873, “Compounds: GSK PKIS; Assays: Nanosyn kinase panel” (2012).
# Columns and labels:
# [1] = molecular target: Casein kinase I isoform gamma-2 (Homo sapiens) (UniProt P78368); conditions: at 1 µM
# [2] = molecular target: Casein kinase I isoform gamma-3 (Homo sapiens) (UniProt Q9Y6M4); conditions: at 0.1 µM
# [3] = molecular target: Casein kinase I isoform gamma-3 (Homo sapiens) (UniProt Q9Y6M4); conditions: at 1 µM
# [4] = molecular target: Cyclin-dependent kinase 1 (Homo sapiens) (UniProt P06493); conditions: at 0.1 µM
# Chain of Cyclin-dependent kinase 1 (Homo sapiens) (P06493 whole entry, looked up): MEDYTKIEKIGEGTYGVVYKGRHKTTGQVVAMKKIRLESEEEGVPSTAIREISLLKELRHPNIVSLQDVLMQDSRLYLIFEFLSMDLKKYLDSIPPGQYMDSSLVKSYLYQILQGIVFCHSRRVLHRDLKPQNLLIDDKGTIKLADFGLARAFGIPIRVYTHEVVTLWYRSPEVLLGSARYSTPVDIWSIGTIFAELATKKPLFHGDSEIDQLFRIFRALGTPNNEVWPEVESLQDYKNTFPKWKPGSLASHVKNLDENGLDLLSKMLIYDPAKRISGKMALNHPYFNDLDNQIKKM
# [5] = molecular target: Cyclin-dependent kinase 1 (Homo sapiens) (UniProt P06493); conditions: at 1 µM
# [6] = molecular target: Cyclin-dependent kinase 2 (Homo sapiens) (UniProt P24941); conditions: at 0.1 µM
# [7] = molecular target: Cyclin-dependent kinase 2 (Homo sapiens) (UniProt P24941); conditions: at 1 µM
# [8] = molecular target: Cyclin-dependent kinase 2 (Homo sapiens) (UniProt P24941); conditions: at 0.1 µM; remark: listed apart in the source
# [9] = molecular target: Cyclin-dependent kinase 2 (Homo sapiens) (UniProt P24941); conditions: at 1 µM; remark: listed apart in the source
# [10] = molecular target: T1, CDK3/Cyclin E (Homo sapiens) (UniProt P24864+Q00526); conditions: at 0.1 µM
# T1 sequence (P24864 whole entry, looked up): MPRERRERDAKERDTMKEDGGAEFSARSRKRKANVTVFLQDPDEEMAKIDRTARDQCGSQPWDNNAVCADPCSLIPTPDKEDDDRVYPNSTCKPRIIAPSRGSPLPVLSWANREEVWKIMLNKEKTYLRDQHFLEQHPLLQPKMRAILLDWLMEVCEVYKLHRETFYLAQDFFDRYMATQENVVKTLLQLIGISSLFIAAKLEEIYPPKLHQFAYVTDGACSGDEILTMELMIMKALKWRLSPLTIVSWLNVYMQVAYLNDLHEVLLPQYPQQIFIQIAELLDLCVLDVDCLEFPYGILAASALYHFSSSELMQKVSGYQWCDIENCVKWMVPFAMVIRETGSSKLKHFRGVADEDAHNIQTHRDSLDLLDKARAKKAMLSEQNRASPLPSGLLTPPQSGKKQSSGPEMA
# T1 sequence (Q00526 whole entry, looked up): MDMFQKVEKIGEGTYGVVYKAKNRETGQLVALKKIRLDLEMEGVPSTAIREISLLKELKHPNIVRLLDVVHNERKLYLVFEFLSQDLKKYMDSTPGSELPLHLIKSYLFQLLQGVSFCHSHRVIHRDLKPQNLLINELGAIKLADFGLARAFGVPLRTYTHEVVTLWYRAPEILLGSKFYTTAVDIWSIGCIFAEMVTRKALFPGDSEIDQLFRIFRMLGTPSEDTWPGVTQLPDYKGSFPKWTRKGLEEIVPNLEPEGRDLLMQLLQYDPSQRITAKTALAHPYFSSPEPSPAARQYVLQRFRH
# [11] = molecular target: T1, CDK3/Cyclin E (Homo sapiens); conditions: at 1 µM
# [12] = molecular target: Cyclin-dependent kinase 4 (Homo sapiens) (UniProt P11802); conditions: at 0.1 µM
# Chain of Cyclin-dependent kinase 4 (Homo sapiens) (P11802 whole entry): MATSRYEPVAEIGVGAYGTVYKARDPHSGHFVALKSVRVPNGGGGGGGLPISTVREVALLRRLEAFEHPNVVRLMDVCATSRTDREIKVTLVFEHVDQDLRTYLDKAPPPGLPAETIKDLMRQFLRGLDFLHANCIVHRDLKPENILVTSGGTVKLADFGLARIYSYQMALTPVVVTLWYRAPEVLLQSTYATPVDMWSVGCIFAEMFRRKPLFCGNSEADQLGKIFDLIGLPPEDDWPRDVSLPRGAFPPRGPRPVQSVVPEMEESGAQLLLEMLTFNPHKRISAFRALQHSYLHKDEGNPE
# [13] = molecular target: Cyclin-dependent kinase 4 (Homo sapiens) (UniProt P11802); conditions: at 1 µM
# [14] = molecular target: Cyclin-dependent kinase 5 (Homo sapiens) (UniProt Q00535); conditions: at 0.1 µM
# Chain of Cyclin-dependent kinase 5 (Homo sapiens) (Q00535 whole entry, looked up): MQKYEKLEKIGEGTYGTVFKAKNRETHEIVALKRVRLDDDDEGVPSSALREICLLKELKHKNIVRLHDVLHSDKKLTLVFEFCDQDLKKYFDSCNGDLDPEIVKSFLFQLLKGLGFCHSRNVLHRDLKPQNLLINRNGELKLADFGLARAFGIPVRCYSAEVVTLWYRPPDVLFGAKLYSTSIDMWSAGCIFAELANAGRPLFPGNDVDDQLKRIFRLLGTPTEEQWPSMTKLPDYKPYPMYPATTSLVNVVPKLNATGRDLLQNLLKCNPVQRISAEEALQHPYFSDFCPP
# [15] = molecular target: Cyclin-dependent kinase 5 (Homo sapiens) (UniProt Q00535); conditions: at 1 µM
# [16] = molecular target: Cyclin-dependent kinase 6 (Homo sapiens) (UniProt Q00534); conditions: at 0.1 µM
# Chain of Cyclin-dependent kinase 6 (Homo sapiens) (Q00534 whole entry): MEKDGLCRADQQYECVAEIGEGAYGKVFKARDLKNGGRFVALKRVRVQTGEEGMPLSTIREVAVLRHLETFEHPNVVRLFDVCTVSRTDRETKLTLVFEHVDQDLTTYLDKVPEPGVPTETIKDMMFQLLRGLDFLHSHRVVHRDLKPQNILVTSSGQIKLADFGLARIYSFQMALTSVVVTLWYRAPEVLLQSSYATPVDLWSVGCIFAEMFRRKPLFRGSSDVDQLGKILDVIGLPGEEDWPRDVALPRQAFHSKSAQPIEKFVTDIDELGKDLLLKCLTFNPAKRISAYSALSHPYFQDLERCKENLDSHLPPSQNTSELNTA
# [17] = molecular target: Cyclin-dependent kinase 6 (Homo sapiens) (UniProt Q00534); conditions: at 1 µM
# [18] = molecular target: Dual specificity protein kinase CLK2 (Homo sapiens) (UniProt P49760); conditions: at 0.1 µM
# Chain of Dual specificity protein kinase CLK2 (Homo sapiens) (P49760 whole entry, looked up): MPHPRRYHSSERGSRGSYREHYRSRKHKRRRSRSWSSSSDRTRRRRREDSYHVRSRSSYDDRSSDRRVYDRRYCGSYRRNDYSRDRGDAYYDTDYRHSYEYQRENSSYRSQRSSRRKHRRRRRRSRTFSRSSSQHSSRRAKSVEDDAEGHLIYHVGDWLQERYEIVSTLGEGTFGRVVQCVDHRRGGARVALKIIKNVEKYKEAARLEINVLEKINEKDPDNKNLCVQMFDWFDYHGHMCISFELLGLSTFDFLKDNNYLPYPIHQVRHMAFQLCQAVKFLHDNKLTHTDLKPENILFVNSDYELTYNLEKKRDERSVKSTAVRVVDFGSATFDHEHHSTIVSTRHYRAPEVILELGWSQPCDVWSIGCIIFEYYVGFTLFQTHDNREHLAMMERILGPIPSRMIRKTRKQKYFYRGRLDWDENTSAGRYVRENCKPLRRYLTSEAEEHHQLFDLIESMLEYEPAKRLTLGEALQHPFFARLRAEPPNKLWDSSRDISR
# [19] = molecular target: Dual specificity protein kinase CLK2 (Homo sapiens) (UniProt P49760); conditions: at 1 µM
# [20] = molecular target: Dual specificity protein kinase CLK3 (Homo sapiens) (UniProt P49761); conditions: at 0.1 µM
# Chain of Dual specificity protein kinase CLK3 (Homo sapiens) (P49761 whole entry, looked up): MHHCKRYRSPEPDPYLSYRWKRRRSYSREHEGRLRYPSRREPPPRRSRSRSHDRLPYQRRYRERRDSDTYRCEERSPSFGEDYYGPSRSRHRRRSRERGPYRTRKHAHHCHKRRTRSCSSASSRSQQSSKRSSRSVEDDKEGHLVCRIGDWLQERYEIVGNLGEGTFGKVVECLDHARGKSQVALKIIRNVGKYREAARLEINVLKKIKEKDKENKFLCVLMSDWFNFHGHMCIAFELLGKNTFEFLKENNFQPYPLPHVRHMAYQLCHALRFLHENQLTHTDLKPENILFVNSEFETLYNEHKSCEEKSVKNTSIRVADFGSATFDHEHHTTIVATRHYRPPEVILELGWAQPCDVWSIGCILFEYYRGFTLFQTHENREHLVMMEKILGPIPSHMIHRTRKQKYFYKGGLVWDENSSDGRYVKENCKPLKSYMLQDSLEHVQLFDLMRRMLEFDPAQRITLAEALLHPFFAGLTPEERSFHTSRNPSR
# Chain of Casein kinase I isoform gamma-2 (Homo sapiens) (P78368 whole entry, looked up, canonical isoform): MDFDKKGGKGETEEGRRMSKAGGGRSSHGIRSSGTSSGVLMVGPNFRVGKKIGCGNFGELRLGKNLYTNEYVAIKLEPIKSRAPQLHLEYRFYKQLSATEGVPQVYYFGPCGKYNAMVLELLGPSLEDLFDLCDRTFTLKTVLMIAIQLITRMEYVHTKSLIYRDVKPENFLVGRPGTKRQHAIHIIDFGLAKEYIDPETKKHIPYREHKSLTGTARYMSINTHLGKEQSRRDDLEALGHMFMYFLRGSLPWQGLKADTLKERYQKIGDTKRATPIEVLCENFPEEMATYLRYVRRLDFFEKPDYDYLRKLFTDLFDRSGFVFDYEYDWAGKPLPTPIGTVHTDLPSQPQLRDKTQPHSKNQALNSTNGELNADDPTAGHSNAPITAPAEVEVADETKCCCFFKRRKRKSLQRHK
# Chain of Casein kinase I isoform gamma-3 (Homo sapiens) (Q9Y6M4 whole entry, looked up, canonical isoform): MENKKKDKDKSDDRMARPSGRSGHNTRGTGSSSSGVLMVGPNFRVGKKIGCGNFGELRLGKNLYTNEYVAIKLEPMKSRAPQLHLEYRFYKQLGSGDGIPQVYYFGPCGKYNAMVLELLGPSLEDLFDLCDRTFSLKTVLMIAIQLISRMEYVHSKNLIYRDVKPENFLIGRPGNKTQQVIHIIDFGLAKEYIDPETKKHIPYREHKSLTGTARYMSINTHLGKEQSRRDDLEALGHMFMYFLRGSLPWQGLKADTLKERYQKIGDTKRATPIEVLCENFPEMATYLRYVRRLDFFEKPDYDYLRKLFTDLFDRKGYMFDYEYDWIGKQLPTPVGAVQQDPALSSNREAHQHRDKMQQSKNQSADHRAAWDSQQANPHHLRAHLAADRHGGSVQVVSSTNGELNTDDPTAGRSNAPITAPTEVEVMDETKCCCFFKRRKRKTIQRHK
SMILES,inhibition [1],inhibition [2],inhibition [3],inhibition [4],inhibition [5],inhibition [6],inhibition [7],inhibition [8],inhibition [9],inhibition [10],inhibition [11],inhibition [12],inhibition [13],inhibition [14],inhibition [15],inhibition [16],inhibition [17],inhibition [18],inhibition [19],inhibition [20]
O=C(Nc1n[nH]c2nc(-c3ccco3)ccc12)C1CC1,1.22%,-1.28%,0.46%,-0.24%,2.61%,3.24%,6.79%,-0.16%,3.89%,0.19%,4.64%,1.89%,2.71%,-0.11%,1.68%,3.9%,8.22%,-0.38%,-0.4%,0.26%
CN1CCN(CCCNc2nc3ccc(Oc4ccc(NC(=O)Nc5cc(C(F)(F)F)ccc5F)cc4)cc3[nH]2)CC1,-2.41%,-3.59%,-4.66%,-2.5%,-3.79%,-3.51%,5.29%,-2.32%,-2.03%,0.7%,2.2%,-3.04%,-2.88%,-2.74%,-3.46%,-4.09%,-1.64%,2.17%,1.41%,-3.87%
NS(=O)(=O)c1ccc(N/N=C2\C(=O)Nc3ccc(C(=O)NCCCn4ccnc4)cc32)cc1,9.42%,5.52%,12.9%,20.5%,66.7%,97.4%,97.9%,65%,82.4%,27.8%,88.6%,16.6%,57.1%,33.8%,72.8%,10%,57.2%,15.6%,66.1%,1.77%
NC(=O)c1cc(-c2ccc(F)cc2)cc(-c2ccncc2)c1N,6.08%,4.13%,2.66%,0.65%,0.73%,2.41%,-6.47%,2.49%,2.14%,4.68%,-2.25%,4.11%,2.25%,-0.26%,-1.83%,0.37%,-0.58%,0.69%,1.24%,1.01%
CCC(=O)Nc1ccc(C)c(-c2ccc(C(=O)NCC3CC3)cc2)c1,3.16%,1.58%,1.61%,2.88%,2.38%,3.84%,3.06%,3.5%,4.47%,-1.57%,-2.39%,3.38%,5.05%,1.58%,1.54%,0.4%,0%,0.05%,-0.08%,0.16%
Fc1ccc(-c2ncn(CCCN3CCOCC3)c2-c2ccncc2)cc1,0.86%,0%,-0.19%,0.43%,2.72%,1.19%,0.72%,2.29%,5.92%,2.27%,1.42%,0.02%,5.08%,1.43%,3.98%,-8.34%,-1.04%,1.11%,2.52%,-1.43%
CN(C)c1ccc2c(c1)/C(=C/Nc1ccc(S(N)(=O)=O)cc1)C(=O)N2,1.27%,0.48%,0.92%,6.23%,33.9%,21.8%,82.6%,16.3%,54%,5.6%,38.9%,11.3%,43.5%,16.2%,57%,4.7%,48.2%,1.72%,11%,0.66%
COc1cc2ncn(-c3cc(OCCc4ccccc4)c(C(N)=O)s3)c2cc1OC,7.82%,2.44%,6.34%,0.36%,1.62%,0.55%,3.19%,2.3%,5.22%,1.71%,0.51%,1.86%,1.87%,0.7%,1.45%,-3.45%,2.54%,1.3%,2.64%,0.57%
COc1cc2ncn(-c3cc(OCc4ccccc4C(F)(F)F)c(C(C)=O)s3)c2cc1OC,3.62%,2.1%,2.97%,0.91%,2.22%,0.94%,2.63%,2.2%,3.96%,-1.43%,-2.36%,1.74%,2.66%,0.4%,1.96%,-0.64%,-0.67%,0.9%,-0.63%,0.94%
NC(=O)c1ccc(Oc2nccc(-c3c(-c4ccc(F)cc4)ncn3C3CCNCC3)n2)cc1,7.07%,4.74%,9.02%,3.25%,1.41%,3.34%,3.6%,3.03%,4.26%,-3.59%,1.23%,3.18%,3.14%,1.5%,1.61%,-4.69%,-0.8%,1.44%,6.51%,2.43%
COc1ccc2ncn(-c3cc(O[C@H](C)c4ccccc4Cl)c(C(N)=O)s3)c2c1,0.41%,-0.98%,-2.81%,-3.45%,-2.45%,-2.63%,-1.27%,-1.28%,1.93%,-2.44%,-2.98%,-2.27%,-0.19%,-3.87%,-2.17%,-3.71%,-2.1%,0.43%,0.2%,-2.29%
CCN(CC)Cc1ccc(Nc2nccc(-c3cnn4ncccc34)n2)cc1,13.7%,0.62%,10.6%,36.3%,68.1%,39.5%,82.5%,40.4%,70.1%,28.6%,78.8%,53.8%,69.8%,32.1%,66.8%,25.9%,62.1%,50.1%,91.7%,-2.57%
NS(=O)(=O)c1ccc(Nc2cc(-c3ccc(O)c(F)c3)n[nH]2)cc1,2.15%,-3.13%,4.18%,10.9%,51.7%,53.3%,78.9%,59.9%,86.9%,9.52%,60.1%,3.31%,23.6%,20.1%,68.7%,21.6%,70.9%,1.17%,3.95%,-0.37%
N#Cc1ccc(Oc2nccc(-c3c(-c4ccc(F)cc4)ncn3C3CCNCC3)n2)cc1,5.15%,1.83%,5.34%,0.28%,1.02%,0.77%,1.99%,1.81%,2.89%,-1.88%,-2.53%,0.98%,3.8%,0.41%,1.15%,1.26%,-1.15%,1%,-0.9%,0.28%
CCc1cccc(CC)c1/C=C/c1cncc(C(=O)NC)c1,5.11%,2.87%,4.99%,-0.08%,1.65%,1.26%,3.61%,2.79%,4.02%,-0.92%,1.62%,3.61%,4.03%,0.43%,1.68%,3.11%,2.84%,-1.55%,3.8%,1.35%
